# Assay results reported in PubChem BioAssay AID1259318 (Sanford-Burnham Center for Chemical Genomics, 2017).
# In all, about 370,000 compounds went through this assay and about 3,000 (0.81%) were called active. Shown is part of a subset that was picked to be rich in actives. A number with no mark means an inactive call.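 How the source made its calls: active means activity above about 14% (limit read from the data; passing the limit was not always enough); inactive means the rest.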
# Target: Nuclear receptor subfamily 1 group D member 1 (Homo sapiens) (UniProt P20393)
# Assay: Rev-erbα–DNA interaction modulation – biochemical, FITC-DNA, fluorescence polarization, uHTS, primary screen (AID 1259318);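 further: 0% = DMSO wells with 35 nM protein and 100% = DMSO wells with 750 nM protein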
# Conditions: Rev-erbα–FITC-DNA binding, 90 min, at 10 µM, active compounds read high
# Sequence of Nuclear receptor subfamily 1 group D member 1 (Homo sapiens) (P20393 whole entry, looked up): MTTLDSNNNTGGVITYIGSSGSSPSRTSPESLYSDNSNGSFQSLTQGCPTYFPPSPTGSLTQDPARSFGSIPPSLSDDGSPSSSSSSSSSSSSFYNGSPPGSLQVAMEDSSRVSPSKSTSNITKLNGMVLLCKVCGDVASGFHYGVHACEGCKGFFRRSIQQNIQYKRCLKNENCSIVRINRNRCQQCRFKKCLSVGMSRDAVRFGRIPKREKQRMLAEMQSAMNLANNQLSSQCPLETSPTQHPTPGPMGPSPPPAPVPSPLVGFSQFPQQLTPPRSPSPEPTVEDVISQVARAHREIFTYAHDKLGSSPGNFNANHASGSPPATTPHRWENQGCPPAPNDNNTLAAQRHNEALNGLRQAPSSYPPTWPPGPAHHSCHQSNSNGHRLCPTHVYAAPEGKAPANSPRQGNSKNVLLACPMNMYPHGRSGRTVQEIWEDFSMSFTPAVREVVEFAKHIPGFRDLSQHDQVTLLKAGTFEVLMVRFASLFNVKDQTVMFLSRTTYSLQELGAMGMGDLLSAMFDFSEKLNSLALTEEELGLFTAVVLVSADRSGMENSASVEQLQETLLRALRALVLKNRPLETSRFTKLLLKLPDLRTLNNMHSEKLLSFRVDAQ
row,Structure (SMILES),activity
1,COc1ccccc1OCCNCC(O)COc1cccc2[nH]c3ccccc3c12 (centres undefined),0.09%
2,COc1cccc(CN(C)CC(=O)NCc2ccccc2Cl)c1OC,-3.26%
3,CCn1c(=O)c2ccccc2n(CC(=O)N2CCCc3ccccc32)c1=O,-3.6%
4,COC(=O)CSc1nc2c(c(C3CC=CCC3)c1C#N)CCC2 (centres undefined),0.02%
5,COc1ccc(NC(=O)CSc2ncnc3[nH]ncc23)cc1,-0.29%
6,CN1CCc2nc(SC(C(=O)O)c3ccccc3)c(C#N)c(-c3cccs3)c2C1 (centres undefined),-2.52%
7,Cc1ccc(-n2nc3cc(C)c(NC(=O)c4cccnc4)cc3n2)cc1,36.7% (active)
8,CCC(C(=O)NC1CCCCC1)N(C(=O)c1snc(C(N)=O)c1N)c1ccc(OC)cc1OC (centres undefined),2.92%
9,CC(=O)Nc1sc2c(c1C(c1cccc(F)c1)N1CCN(CCO)CC1)CCCC2 (centres undefined),-4.11%
10,COc1ccc(N2CCN(CCNS(=O)(=O)c3ccc(C(C)(C)C)cc3)CC2)cc1,5.09%
11,CN1C(=O)c2ccc(NC(=O)c3c(F)c(F)c(F)c(F)c3F)cc2C1=O,-2.78%
12,CC(=O)c1c(C)n([O-])c2ccccc2[n+]1=O,4.5%
13,O=C1Cc2ccccc2Sc2ccc(Cl)cc21,15.6% (active)
14,O=C(COc1ccccc1O)NC1CCCC1,2.25%
15,CCN(CC)c1ccc(/C=N/NC(=O)CNC(=O)c2cccs2)cc1,0.7%
16,COc1ccc(-n2c(SCC(=O)Nc3ccc(C)c(Cl)c3)nc3ccccc3c2=O)cc1,-4.51%
17,COc1ccc(Cl)cc1-n1c(C)cc(C(=O)OCC(=O)N2CC(=O)Nc3ccccc32)c1C,-0.59%
18,O=C(CN1C(=O)COc2ccccc21)Nc1ccc(F)cc1,-4.74%
19,Cc1ccc(-n2c(COc3ccccc3)nnc2SCC(=O)Nc2ccc3c(c2)OCCO3)cc1,1.23%
20,COC(=O)Cn1c2ccc(C)cc2c2nc(C)sc21,5.92%
21,O=C(Nc1ccc(F)c(Cl)c1)C1CCN(S(=O)(=O)c2cccnc2)CC1,-4.36%
22,CN1/C(=C\C=C2\N=C(c3ccc(F)cc3)OC2=O)C(C)(C)c2ccccc21,36.5% (active)
23,CC(C)Cn1c(CN(Cc2ccccc2)Cc2ccccc2)nc2c1c(=O)n(C)c(=O)n2C,42.6% (active)

row,Structure (SMILES),activity
1,Cc1ccc(N=C2NC(=O)c3cccc([N+](=O)[O-])c32)cc1,-0.93%
2,CCCCCCNC(=O)CSc1nccn1Cc1ccccc1,1.93%
3,CCC(=O)c1c(CC)c2n3c1=CC[C@H]3CC(Br)C=2 (some centres undefined),2.99%
4,CCc1cccc(NC(=S)N(CCN(C)C)C2CCN(C(C)C)CC2)c1,-2.21%
5,N#Cc1ccc(-c2ccc(Cl)cc2)nc1Oc1ccc(F)cc1,6.3%
6,COc1ccc(C(=O)Nc2cccc(NC(=O)c3ccc(OC)cc3OC)n2)c(OC)c1,22.5% (active)
7,COc1ccc(CCNC(=O)CSc2nnc(-c3cccc(F)c3)o2)cc1OC,6.95%
8,CCCCCn1nnnc1C1c2ccccc2C(=O)N1Cc1ccco1 (centres undefined),17.3% (active)
9,CCC(=O)Nc1ccc2c(c1)C(=O)N(C)[C@H]1CC[C@H](CC(=O)NCCOC)O[C@@H]1CO2,9.28%
10,CC(Sc1ccccc1F)C(=O)Nc1cccc(S(=O)(=O)N2CCOCC2)c1 (centres undefined),-3.07%
11,Cc1cc(Cl)ccc1NNC(=O)c1snnc1C,3.67%
12,Clc1ccc2nc(CSc3ccccc3)cn2c1,6.58%
13,COc1cc(OC)cc(-c2c(C#Cc3ccsc3)c3cc(-c4ccc(OC)cc4F)ccc3n2C)c1,-0.12%
14,COc1cc(OC)cc(-c2nc(=S)n3ccsc3n2)c1,14.2% (active)
15,C/C(Cc1ccccc1)=N\NC(=O)CNC(=O)c1cccc(Br)c1,-0.21%
16,COc1ccc(C2(C#N)CCC(C(=O)O)CC2)cc1OC1CCCC1 (centres undefined),-2.5%
17,COc1ccc(NC(=O)c2sc(=O)n(Cc3ccc(S(=O)(=O)N(C)C)cc3)c2C)cc1,4.54%
18,O=C(CN1CCN(S(=O)(=O)c2ccc(F)cc2)CC1)NC1CC1,6.03%
19,COC(=O)Cn1c(=NC(=O)c2cc(OC)c(OC)c(OC)c2)sc2cc(OC)ccc21,23.3% (active)
20,NC(=O)CCCC1=NS(=O)(=O)c2ccccc2N1,-0.09%
21,N#Cc1c(N)nc2c3c(sc(=N)c2c1N)NC(=O)CC3c1ccccc1Cl (centres undefined),31.7% (active)
22,Cc1cc(Br)cn2c(Cc3cccc(F)c3)c(-c3cccc(Br)c3)nc12,8.77%
23,O=C(CCn1c(SCC(=O)c2ccccc2)nc2ccccc2c1=O)NCc1ccc(F)cc1,26.1% (active)

row,Structure (SMILES),activity
1,Cc1sc2ncnc(N3CCC(C(=O)Nc4nc5ccc(Cl)cc5s4)CC3)c2c1C,42.2% (active)
2,CCN(CC)S(=O)(=O)c1ccc(OC(C)C)c(N)c1,-2.29%
3,O=C(COC(=O)c1cc([N+](=O)[O-])ccc1NCc1ccccc1)NC1CCCCC1,-4.56%
4,COc1cc(NC(=O)c2ccccc2NS(=O)(=O)c2ccc(Cl)s2)cc(OC)c1,0.46%
5,O=C(CSc1nnc(-c2cccc(Cl)c2)n1Cc1ccco1)Nc1ccc(OCc2ccccc2)cc1,4.77%
6,Cc1sc2ncn(CC(=O)NCCCC(=O)N3CCN(c4ccccc4F)CC3)c(=O)c2c1C,-0.15%
7,CN(C(N)=NC(=O)/C=C/c1ccccc1)C(C#Cc1ccccc1)Cc1ccccc1 (centres undefined),-4.88%
8,CC1(C)NC(=O)N(CC(=O)Nc2cc(C(F)(F)F)cc(C(F)(F)F)c2)C1=O,3.72%
9,CCc1c(-c2ccccc2)nc(N)c(C#N)c1-c1cccs1,12%
10,COc1ccc(-n2ncc3c(N4CCc5ccccc54)ncnc32)cc1,56.3% (active)
11,CCCC1CCC2(CCCN2CCOC(=O)NCc2ccccc2)CC1 (centres undefined),4.94%
12,CN(C(=O)COc1ncnc2c1cnn2-c1ccccc1)C1CCCCC1,1.94%
13,Cc1c(Br)cc(C(=O)N2CCCCCC2)c(C)c1C,-0.12%
14,O=C(Nc1cccc(-n2cnnn2)c1)c1cccnc1,1.66%
15,CC(NCc1ccco1)C(=O)N1CCCCC1 (centres undefined),-4.97%
16,COc1ccc(/C=C2\CC3(OC(C)=O)CCCN2C3)cc1 (centres undefined),1.87%
17,COc1ccc(/C=C2\SC(=S)N(CCCC(=O)NC3CCCC3)C2=O)cc1OC,40.1% (active)
18,COc1ccc(N(C(=O)c2snc(C(N)=O)c2N)C(C(=O)NC2CCCC2)c2ccco2)cc1OC (centres undefined),4.63%
19,O=S(=O)(c1ccccc1)c1nc(Cc2ccccc2)oc1N1CCOCC1,-4.54%
20,O=C(O)CCC(=O)O,-4.29%
21,O=C(NCc1ccc(Cl)cc1)c1cc2c(nc3sccn32)s1,25.1% (active)
22,CC1OC(O[C@H]2/C=C/C=C/C=C/C=C/C=C/C=C/C=C/[C@H](C)[C@@H](O)[C@@H](C)[C@H](C)OC(=O)CC(O)CC(O)CCC(O)C(O)CC(O)CC3(O)C[C@H](O)C(C(=O)O)C(C2)O3)C(O)[C@H](N)C1O (some centres undefined),1.39%
23,Nc1cccc(OCCCCCOc2cccc(N)c2)c1,5%

row,Structure (SMILES),activity
1,COc1ccc(-c2nnc(SCC(=O)c3ccc4c(c3)OCCO4)o2)cc1,39.7% (active)
2,CCN1C(=O)/C(=C\N2CCOCC2)SC1=S,2.02%
3,CCOC(=O)c1[nH]c2ccc(C)cc2c1N=C(C)N(C)C,0.97%
4,CC1CCCC(C)N1C(=O)COC(=O)COc1ccccc1C#N (centres undefined),8.28%
5,Cc1cc2cc3c(cc2nc1SCC(=O)Nc1c(C)cccc1C)CCC3,63.4% (active)
6,COc1cc(OC)cc(-c2c(C#Cc3ccsc3)c3cc(-c4ccc(SC)cc4)ccc3n2C)c1,34.1% (active)
7,CC(=O)c1c(N2CCOCC2)nc(=S)n(Cc2ccccc2)c1C,-2.43%
8,COc1cc(NS(=O)(=O)c2ccc(NC(=O)c3ccc(S(=O)(=O)N4CCCCC4)cc3)cc2)ncn1,-7.53%
9,CCOc1cc(-c2conc2N)cc(OCC)c1OCC,-2.64%
10,CCOC(=O)c1ccc(NC(=S)Nc2cc(C)cc(C)n2)cc1,25.7% (active)
11,C=C(C)C(=O)O[C@H]1C/C(C)=C\C(=O)/C=C(\C)[C@H](O)[C@@H]2OC(=O)C(=C)[C@@H]21,-13.3%
12,Cc1cc(C(C)(C)C)n2nc(C)c(-c3ccccc3)c2n1,31.7% (active)
13,C/C(Cn1nnc2ccccc21)=N\OC(=O)c1cc(F)c(F)cc1Cl,2.02%
14,CS(=O)(=O)c1ccc(Cl)c(NC(=O)COC(=O)c2ncc(Cl)c(Cl)c2Cl)c1,-0.27%
15,CCOc1cc(-c2noc(CCC(=O)N3CCOCC3)n2)ccc1OC,-5.84%
16,CCCCCC(=O)Nc1ccc(-c2cn3cccnc3n2)cc1,-0.67%
17,CN(CC(=O)NCCc1ccc(F)cc1)CC(=O)Nc1ccc(F)c(F)c1F,-0.12%
18,COC(=O)c1cccc(Cn2ccc3ccc(-c4ccc5ccn(C(=O)C6CCCCC6)c5c4)cc32)c1,33.7% (active)
19,O=C(CSc1ncnc2c1oc1ccccc12)NC1CCCC1,-1.38%
20,Cc1sc2nc(-c3ccccc3F)oc(=O)c2c1C,1.33%
